Among the test systems are NCI-H226 lung; NCI-H322M lung; HOP-62 NSCLC; NCI-H460 lung; HOP-92 NSCLC; NCI-H522 lung; A549/ATCC NSCLC; 786-0 renal; COLO 205 colon.
Common to all, as to assay: NCI-60 one-dose screen, 48 h (100 = growth as untreated, 0 = no growth, -100 = all killed)
What all share (details): 10 µM unless noted

Structures are written as SMILES. About 83,000 compounds went through this panel and 20% of them were active in at least one assay; those are over-represented in the sample as a whole.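 Growth was measured after 48 h exposure to one concentration of compound in 96-well plates. Values under 10 count as active.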 A number with no mark means an inactive call. The source made the active and inactive calls.

Growth data for twelve compounds are collected here from PubChem BioAssay (NCI).

Take `COc1cc2oc(-c3cccc(C(=O)Nc4ccc(Cl)cc4)c3)cc(=O)c2c(OCC(=O)N[C@@H](Cc2ccccc2)C(=O)O)c1OC`: the growth in the experiment on NCI-H226 lung is 102%; in the experiment with NCI-H322M lung, 103%; in the experiment on HOP-62 NSCLC, 120%; in the experiment with NCI-H460 lung, 111%; in the experiment with HOP-92 NSCLC, 124%; in the experiment with NCI-H522 lung, 96.3%. For the same compound, the figures for the growth in the experiment on A549/ATCC NSCLC, with 786-0 renal and in the experiment on COLO 205 colon were 106%, 102% and 119%, respectively.
Consider `COc1ccc2[nH]cc(-c3nnc(N)nc3-c3cn(C)c4ncc(Br)cc34)c2c1`, for which the growth was 91.7% in the experiment with NCI-H226 lung; 77.9% in the experiment on NCI-H322M lung; 70.2% with HOP-62 NSCLC; 83.1% in the experiment on NCI-H460 lung; 6.98% (active) in the experiment with HOP-92 NSCLC; 50.3% with NCI-H522 lung. Also, the growth in the experiment with A549/ATCC NSCLC is 84.3%; with 786-0 renal, 52.5%; in the experiment on COLO 205 colon, 102%.
Turning to `CSc1ccc(NC(=O)c2ccc3nn(/C(C#N)=C/c4ccccn4)nc3c2)cc1`, the growth is -90.5% (active) in the experiment with NCI-H226 lung; -54.5% (active) with NCI-H322M lung; -70.3% (active) in the experiment with HOP-62 NSCLC; -64.5% (active) in the experiment with NCI-H460 lung; -33.9% (active) in the experiment with HOP-92 NSCLC; -84.6% (active) in the experiment on NCI-H522 lung. Further, the growth in the experiment on A549/ATCC NSCLC is -71.8% (active); in the experiment with 786-0 renal it was -84.7% (active); in the experiment with COLO 205 colon it was -79% (active).
Turning to `Cn1cc(-c2cc(N)n3nc(-c4cn(C)c5ccccc45)cc3n2)c2cc(Cl)ccc21`, the growth is 21.5% in the experiment on NCI-H226 lung; -1.12% (active) in the experiment with NCI-H322M lung; -52.1% (active) in the experiment on HOP-62 NSCLC; -50.2% (active) in the experiment on NCI-H460 lung; -58.2% (active) with HOP-92 NSCLC; -62.7% (active) in the experiment with NCI-H522 lung. The growth was 2.54% (active) in the experiment on A549/ATCC NSCLC, -86% (active) in the experiment on 786-0 renal and -80.1% (active) in the experiment on COLO 205 colon.
Turning to `Cc1ccc(-c2nc(C#N)c(S(=O)(=O)N3CCN(S(=O)(=O)c4ccccc4)CC3)o2)cc1`, the growth with NCI-H226 lung was 69.2%; with NCI-H322M lung, 77.9%; in the experiment with HOP-62 NSCLC, 87.7%; in the experiment with NCI-H460 lung, 32.6%; in the experiment on HOP-92 NSCLC, -20.4% (active); in the experiment with NCI-H522 lung, -87.8% (active). Moreover, the growth in the experiment with A549/ATCC NSCLC is 57.9%; in the experiment with 786-0 renal, -87.1% (active); with COLO 205 colon, -62.1% (active).
As for `O=C(c1ccccc1)C(c1c[nH]c2ccccc12)c1c[nH]c2ccccc12`, the growth in the experiment on NCI-H226 lung is 41.7%; in the experiment with NCI-H322M lung, 96.5%; in the experiment on HOP-62 NSCLC it was 83.5%; in the experiment with NCI-H460 lung, 29.8%; in the experiment on HOP-92 NSCLC, 76.7%; in the experiment with NCI-H522 lung, 35.9%. In addition, the growth with A549/ATCC NSCLC is 70.2%; in the experiment on 786-0 renal, 78.7%; in the experiment with COLO 205 colon, 58.5%.
Turning to `Nc1nc(-c2ccccc2)c(N=Nc2ccc([N+](=O)[O-])cc2Cl)s1`, the growth in the experiment with NCI-H226 lung is 77.5%; in the experiment with NCI-H322M lung, 101%; in the experiment on HOP-62 NSCLC it was 101%; with NCI-H460 lung, 74.1%; with HOP-92 NSCLC, 41.1%; in the experiment with NCI-H522 lung it was 48.8%. The growth in the experiment on A549/ATCC NSCLC was 89.8%; in the experiment with 786-0 renal, 94.9%; with COLO 205 colon it was 97.6%.
In the case of `Cc1ccc(C(=O)CSc2nc3ccc(F)cc3c(=O)n2-c2ccc(Cl)cc2)cc1`, the growth with NCI-H226 lung was -21.9% (active); with NCI-H322M lung, 64.8%; in the experiment with HOP-62 NSCLC it was -17.1% (active); in the experiment on NCI-H460 lung, 22.4%; in the experiment on HOP-92 NSCLC, -2.96% (active); in the experiment with NCI-H522 lung it was 63.8%. For the same compound, the growth in the experiment with A549/ATCC NSCLC is 60.9%; in the experiment with 786-0 renal, 10.7%; in the experiment with COLO 205 colon, 69.9%.
Take `C#CCOc1cc(N(CC)CC)ccc1C(C(=O)NC(C)(C)C)N(C(=O)C1CCc2cc(F)ccc2O1)c1ccc(Br)cc1` (stereo not drawn): the growth in the experiment with NCI-H226 lung is 81.2%; in the experiment on NCI-H322M lung, 82.5%; with HOP-62 NSCLC, 77.1%; in the experiment on NCI-H460 lung, 60.3%; in the experiment with HOP-92 NSCLC, 89.6%; in the experiment with NCI-H522 lung, 67.7%. For the same compound, the growth is 65.1% in the experiment with A549/ATCC NSCLC, 81.7% in the experiment with 786-0 renal and 59.1% in the experiment with COLO 205 colon.
For the compound `COc1cc2c(c(OC)c1OC)C(=O)CC(c1cccc(NC(=O)c3cccc(NC(=O)[C@H](C)NC(=O)OC(C)(C)C)c3)c1)O2` (stereo partly drawn), the growth was 53.1% with NCI-H226 lung; 105% in the experiment on NCI-H322M lung; 73.6% in the experiment with HOP-62 NSCLC; 76.1% in the experiment on NCI-H460 lung; 74.4% in the experiment with HOP-92 NSCLC; 21% in the experiment with NCI-H522 lung. Moreover, the values for the growth in the experiment on A549/ATCC NSCLC, in the experiment on 786-0 renal and with COLO 205 colon were 59.9%, 86.4% and 81.8%, respectively.
In the case of `C#C[C@]1(O)CC[C@H]2[C@@H]3CC=C4c5sc(-c6ccc([N+](=O)[O-])cc6)nc5CC[C@]4(C)[C@H]3CC[C@@]21C`, the growth in the experiment on NCI-H226 lung was 71.6%; with NCI-H322M lung, 25.5%; in the experiment on HOP-62 NSCLC it was 23.5%; in the experiment with NCI-H460 lung it was -47.9% (active); with HOP-92 NSCLC, 42.9%; with NCI-H522 lung, -5.59% (active). Further, the values for the growth in the experiment with A549/ATCC NSCLC, in the experiment with 786-0 renal and in the experiment with COLO 205 colon were 29.6%, 18.3% and -70% (active), respectively.
Take `CCOC(=O)C(N=Nc1ccc(S(=O)(=O)N=C(N)N)cc1)C(C)=O` (stereo not drawn): the growth was 95.1% in the experiment on NCI-H226 lung; 107% in the experiment on NCI-H322M lung; 119% with HOP-62 NSCLC; 109% in the experiment with NCI-H460 lung; 99.9% in the experiment with HOP-92 NSCLC; 95.2% in the experiment on NCI-H522 lung. Besides, the growth was 107% with A549/ATCC NSCLC, 96.7% in the experiment with 786-0 renal and 106% with COLO 205 colon.
